In PubChem BioAssay AID652057 (Broad Institute, 2013):
The campaign covered roughly 1,400 compounds. About 1,000 (71%) were called active. The rule behind the calls is not given here. The set was probably picked from earlier hits. Only a sample is shown. Entries with a potency or affinity are not part of this list.

Assay: blockers of HIV-1 envelope-mediated cell-cell fusion – cherry-pick, dose response (AID 652057)
Settings: HeLa-JRFL Env/CEM21 cell fusion, luciferase; series mostly up to 35 µM

Activity change, negative = inhibition, inactive:
COc1ccc(/C=C/c2nc(S(=O)(=O)c3ccccc3)c(NCCCN(C)C)o2)cc1OC, CC(C)(C)c1ccc(-n2ncc3c2CCCC3NC(=O)CN2CCCC2=O)cc1 (stereo not drawn), C[C@H]1CN([C@@H](C)CO)C(=O)c2cc(NS(=O)(=O)c3ccc(F)cc3)ccc2O[C@H]1CN(C)S(=O)(=O)c1ccc(F)cc1, Cc1noc(C)c1S(=O)(=O)N(C)C[C@H]1Oc2ccc(NC(=O)Nc3ccccc3)cc2CC(=O)N([C@H](C)CO)C[C@H]1C, Cc1ccc(OCCN2CCN(c3ncnc4sc(C)c(C)c34)CC2)cc1, Nc1ccc(S(=O)(=O)c2ccc(N3CCOCC3)c(N)c2)cc1, Cc1onc(-c2ccccc2)c1C(=O)OCCOc1cccc(Cl)c1, COC(=O)C1CCN(C(=O)COC(=O)c2cc(S(=O)(=O)N3CCOCC3)ccc2C)CC1, O=C(O)C[C@@H]1CC[C@@H](NC(=O)c2ccncc2)[C@H](CO)O1, O=C(C[C@@H]1CC[C@@H](NC(=O)c2ccncc2)[C@H](CO)O1)NCCc1ccncc1, CN(C)CC(=O)Nc1ccc2c(c1)[C@H]1C[C@H](CC(=O)NCc3cccc(F)c3)O[C@@H](CO)[C@H]1O2, Cc1ccccc1S(=O)(=O)NC(=O)C1(C)CCN1C(=O)CCc1ccc(Cl)cc1Cl (stereo not drawn), O=C(c1cccc(S(=O)(=O)N2CCN(c3ccccc3)CC2)c1)N1CCCC(C(F)(F)F)C1 (stereo not drawn), Cn1cc(S(=O)(=O)N2CCOCC2)cc1C(=O)Nc1cccc(Cl)c1, O=C(Nc1cccc(F)c1)N[C@H]1CC[C@@H](CCNS(=O)(=O)c2cccc(Cl)c2)O[C@H]1CO, O=C(Nc1cccc(F)c1)N[C@@H]1CC[C@H](CCNS(=O)(=O)c2cccc(Cl)c2)O[C@H]1CO, COc1cccc(S(=O)(=O)N2CC3(CN(C(=O)Nc4cccc(F)c4)[C@H](CO)c4[nH]c5cc(OC)ccc5c43)C2)c1, CC(C)OCCCn1c(=S)[nH]c2ccc(N3CCOCC3)cc2c1=O, Cn1cccc1C(=O)OCC(=O)NCCc1ccc(S(N)(=O)=O)cc1, CN(C)CC(=O)Nc1ccc2c(c1)[C@H]1C[C@@H](CC(=O)NCCc3ccccc3)O[C@H](CO)[C@H]1O2, CC1Cc2cc(-c3csc(NC(=O)Cc4cccs4)n3)ccc2N1S(C)(=O)=O (stereo not drawn), O=C(Nc1nc(-c2ccc3c(c2)OCO3)cs1)c1ccncc1, CS(=O)(=O)N1CCN(c2ccccc2NC(=O)C(c2ccccc2)c2ccccc2)CC1
